Consider 93 molecules from article PMC4336329 (PLoS ONE, 2015).

Out of some 310,000 compounds screened, about 2,200 (0.71%) showed an effect of 50% or more. The effect is printed as a negative number. The full list was thinned out, with strong results kept by preference.

For this test, the target named is human ether-à-go-go-related gene (hERG) potassium channel (human, UniProt Q12809). Nature of the test: primary screen, population patch clamp on CHO cells stably expressing hERG; higher = less effect of the substance.
human ether-à-go-go-related gene (hERG) potassium channel, sequence (Q12809 whole entry, looked up): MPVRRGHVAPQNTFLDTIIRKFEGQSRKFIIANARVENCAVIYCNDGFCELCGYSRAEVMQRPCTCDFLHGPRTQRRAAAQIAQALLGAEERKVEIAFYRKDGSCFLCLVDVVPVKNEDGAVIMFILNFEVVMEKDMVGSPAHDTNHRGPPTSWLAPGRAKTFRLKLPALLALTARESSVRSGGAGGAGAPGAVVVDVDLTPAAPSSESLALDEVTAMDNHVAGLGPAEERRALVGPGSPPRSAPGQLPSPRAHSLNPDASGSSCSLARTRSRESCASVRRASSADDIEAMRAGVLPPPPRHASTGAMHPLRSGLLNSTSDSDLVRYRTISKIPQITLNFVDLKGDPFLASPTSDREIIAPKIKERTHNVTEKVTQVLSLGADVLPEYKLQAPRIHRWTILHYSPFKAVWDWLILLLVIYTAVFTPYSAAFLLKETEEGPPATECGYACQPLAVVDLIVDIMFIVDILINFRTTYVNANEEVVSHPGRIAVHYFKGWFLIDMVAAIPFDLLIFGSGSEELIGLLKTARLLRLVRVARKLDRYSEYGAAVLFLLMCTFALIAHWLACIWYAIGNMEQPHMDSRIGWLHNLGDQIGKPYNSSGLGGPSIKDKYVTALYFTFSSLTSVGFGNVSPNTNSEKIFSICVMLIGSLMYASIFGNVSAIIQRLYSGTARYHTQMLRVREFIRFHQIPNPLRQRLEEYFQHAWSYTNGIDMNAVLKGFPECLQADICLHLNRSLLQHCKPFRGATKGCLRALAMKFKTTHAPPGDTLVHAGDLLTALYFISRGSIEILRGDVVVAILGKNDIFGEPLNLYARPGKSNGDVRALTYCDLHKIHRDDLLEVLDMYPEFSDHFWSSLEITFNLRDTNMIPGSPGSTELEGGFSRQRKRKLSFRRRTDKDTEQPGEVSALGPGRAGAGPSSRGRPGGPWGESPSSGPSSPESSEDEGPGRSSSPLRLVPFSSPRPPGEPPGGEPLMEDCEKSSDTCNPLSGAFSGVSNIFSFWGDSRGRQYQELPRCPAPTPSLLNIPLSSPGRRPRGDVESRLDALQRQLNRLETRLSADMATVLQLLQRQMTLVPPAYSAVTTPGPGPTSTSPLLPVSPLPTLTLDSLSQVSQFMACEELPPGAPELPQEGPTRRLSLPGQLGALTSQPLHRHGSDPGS
In the case of `CCOC(=O)c1nc2cc3n(c(C)c-2c1C)C(C)C(C)=C3C.Cl` (stereo not drawn), the “hERG current change (%, negative = inhibition) at 1uM” value stood at -13.9%.
Under `Cc1cc(N/N=C/c2ccco2)c2ccccc2n1` stands 10.7%.
The result for `CCCN(C(=O)c1ccc(N(C)S(=O)(=O)c2ccc(C)cc2)cc1)C1CCS(=O)(=O)C1` (stereo not drawn) reads 14.8%.
Regarding `CCOC(=O)C1CCCN(CCCc2ccccc2)C1` (stereo not drawn), the “hERG current change (%, negative = inhibition) at 1uM” value is reported as -2.62%.
With `COc1ccc(CNC(=O)C2CSC(=O)C2)cc1` (stereo not drawn), the “hERG current change (%, negative = inhibition) at 1uM” value is 8.88%.
Under `COC(=O)c1cc(Br)c(=O)n(-c2ccc(OC)cc2)c1` stands 5.39%.
The result for `O=C(CCc1ccccc1)Nc1sc2c(c1C(=O)O)CCCC2` reads 20.1%; that for `CC1CCC(C(C)C)C(OC(=O)COC(=O)c2cccn2C)C1` (stereo not drawn), 17.6%; that for `COC(=O)C(NC(=O)c1c(C)nn(C)c1Cl)c1ccccc1` (stereo not drawn), 14.2%.
`COc1ccccc1N1CCN(S(=O)(=O)c2c(C)sc3ncn(CC(=O)NCCN(C)C)c(=O)c23)CC1`: the “hERG current change (%, negative = inhibition) at 1uM” value is reported as 10.8%.
Under `CCOc1ccc(CSC2=NCCN2)cc1[N+](=O)[O-].Cl` stands -71%; under `COCCNC(=O)c1ccc(CSc2nc3ccccc3s2)cc1`, 3.95%.
Under `O=C(NCc1ccco1)c1sc(=S)n2c1[nH]c(=O)c1ccccc12` stands -4.07%.
For `S=C(Nc1ccccc1)Nc1ccc(Br)cc1`, the “hERG current change (%, negative = inhibition) at 1uM” value was determined as 14.5%.
The result for `CCCCCC(=O)Nc1cc(N(C)C)nc2ccccc12` reads -77.9%; that for `CCC(Oc1ccc2c(c1)C(=O)CC(C)(C)O2)C(=O)NCCN1CCCCCC1.O=C(O)C(=O)O` (stereo not drawn), -9.15%.
`O=C(c1cc(F)ccc1F)C1CCCN(CCCc2ccccc2)C1` (stereo not drawn): the “hERG current change (%, negative = inhibition) at 1uM” value is reported as -76.6%.
Under `O=C(NCCCn1ccnc1)/C(=C\c1cccs1)NC(=O)c1ccccc1` stands -19.1%.
The result for `O=C1N[C@@H](Cc2cn(S(=O)(=O)c3c(F)c(F)c(F)c(F)c3F)c3ccccc23)C(=O)N[C@H]1Cc1ccccc1` reads 10.7%; that for `CCOC(=O)NNC(=O)CCn1c2c(c3ccccc31)CCCC2`, 6.89%.
Regarding `CCN(CC)c1ccc(/C=C2\C(=O)NC(=S)N(C)C2=O)o1`, the “hERG current change (%, negative = inhibition) at 1uM” value is recorded as 7.14%.
Under `Cc1ccc(C(=O)N/C(=C\c2ccco2)C(=O)NCCCn2ccnc2)cc1` stands -64.1%; under `Cc1c(S(=O)(=O)N2CCN(c3cccc(Cl)c3)CC2)c(=O)n(C)c(=O)n1C`, 5.16%.
Consider `CCn1c(C)cc(C(=O)CSc2nnnn2C2CCCC2)c1C`, for which the “hERG current change (%, negative = inhibition) at 1uM” value is -9.53%.
The result for `COc1ccc(N2CCN(C(=O)c3ccccc3)CC2)c([N+](=O)[O-])c1` reads -33.8%.
The result for `O=C1C2CCCCN2C(=O)N1CCN1CCN(c2ccc([N+](=O)[O-])cc2)CC1` (stereo not drawn) reads -69.7%; that for `COc1cc(OC)cc(C(=O)NCC(=O)Nc2ccc(C)c(Cl)c2)c1`, 12.6%.
The result for `Cc1ccc2c(c1)c(C)c(C)n2CC(O)Cn1nnc2ccccc21` (stereo not drawn) reads 12.4%.
Turning to `CCCCCN(C(=O)CCC(=O)OCc1ccccc1C)c1c(N)n(CCCC)c(=O)[nH]c1=O`, the “hERG current change (%, negative = inhibition) at 1uM” value came to 7.65%.
On to `C=CCn1c(SCC(=O)N2CCN(c3ccccc3)CC2)nnc1-c1ccco1`, for which the “hERG current change (%, negative = inhibition) at 1uM” value was 4.57%.
Under `CCC(=O)c1ccc(OCC(O)Cn2nc(C)c(C(C)=O)c2C)cc1` (stereo not drawn) stands 4.75%; under `CCOP1(=S)Oc2cc3c(cc2C(C(=O)OC)(C(F)(F)F)O1)OCO3` (stereo not drawn), 5.27%; under `COc1cc(C2NC(=O)C(C#N)=C(S)N2c2ccc(C)cc2)ccc1OC(C)C` (stereo not drawn), 9.81%.
The result for `CCCN1Cc2cccc(C(N)=O)c2C1=O` reads 3.15%; that for `Cn1c(=O)c2c(ncn2CC(=O)N2CCN(c3ccc(F)cc3)CC2)n(C)c1=O`, -0.183%.
The result for `N#Cc1ccc(NC(=O)COC(=O)CSc2nnc(-c3ccc(Cl)cc3)o2)cc1` reads 6.91%; that for `FC(F)(F)c1cccc(N2CCN(C(=S)NCC3CCCO3)CC2)c1` (stereo not drawn), 4.59%.
As to `CC1CC(C)CN(C(=S)Nc2ccc(OC(F)F)cc2)C1` (stereo not drawn), the “hERG current change (%, negative = inhibition) at 1uM” value is -45.1%.
Under `COc1ccc(C)cc1S(=O)(=O)N(CC(=O)N1CCOCC1)c1cc(C)cc(C)c1` stands -52%.
As for `CCOC(=O)C1CCCN(Cc2ccc(OC)cc2OC)C1` (stereo not drawn), the “hERG current change (%, negative = inhibition) at 1uM” value is -13.6%.
Consider `C/C=C(\C)C(=O)NCCN1C2=NC[C@H](C(C)C)N2C[C@H]1Cc1ccc(O)cc1`, for which the “hERG current change (%, negative = inhibition) at 1uM” value stood at 29.8%.
Under `O=C(Nc1ccc(NC(=O)c2cccs2)cc1)c1cccnc1` stands 13.4%.
`O=C(CSc1nnc(-c2ccco2)o1)N1c2ccccc2CCc2ccccc21`: the “hERG current change (%, negative = inhibition) at 1uM” value stood at 9.21%.
The result for `O=c1c2ccccc2[nH]c(=S)n1CCCN1CCN(c2ccccc2)CC1` reads 14%; that for `CCOc1ccc(S(=O)(=O)N(CC(=O)NCc2cccnc2)c2ccc(C)cc2)cc1`, -52.4%; that for `Cc1cc(C)c2cc(C(=O)N3CCC(C(=O)c4ccc(F)cc4)CC3)[nH]c2c1`, 8.43%.
Under `O=C(CCOc1ccccc1)Nc1ccnn1C1CCN(Cc2ccc(O)cc2)CC1` stands -3.76%; under `O=C(NCCCn1ccnc1)/C(=C\c1cccnc1)NC(=O)c1ccccc1F`, 8%; under `CN(C)CCN=Cc1c(O)n(Cc2ccccc2)c(=O)c2ccccc12`, -6.8%.
Under `O=C(CCS(=O)(=O)Cc1ccccc1)N1CCN(c2ccccc2)CC1` stands -5.53%; under `CCOC(=O)c1c(NC(=O)C2C3C=CC(C3)C2C(=O)O)sc2c1CC(C)(C)OC2` (stereo not drawn), 2.99%.
For the molecule `Cc1ccc(C(=O)N/C(=C\c2ccc(-c3cccc([N+](=O)[O-])c3)o2)C(=O)NCCCN2CCOCC2)cc1`, the “hERG current change (%, negative = inhibition) at 1uM” value is reported as -74.7%.
Under `CCCCCn1c(SC(C)C(C)=O)nc2c1c(=O)[nH]c(=O)n2C` (stereo not drawn) stands -91.2%.
As to `CCn1c(SCC(=O)Nc2nc(C)cs2)nnc1-c1ccoc1C`, the “hERG current change (%, negative = inhibition) at 1uM” value is listed as 10.4%.
Under `CC(=O)NC1CC2CCCC(C1)N2Cc1ccc(C)cc1` (stereo not drawn) stands -10.4%.
In the case of `Cc1ccc(C(=O)c2coc3cc([N+](=O)[O-])c(O)c([N+](=O)[O-])c23)cc1`, the “hERG current change (%, negative = inhibition) at 1uM” value is on record as 7.26%.
The result for `Cc1oc(-c2cccc(Cl)c2)nc1CN1CCC(C(=O)NCc2ccco2)CC1` reads -70.4%.
Regarding `O=C(CSc1nnc(-c2cccs2)n1-c1ccccc1)NCc1ccco1`, the “hERG current change (%, negative = inhibition) at 1uM” value is -65.9%.
Under `CCSC1(SCC)N=C(N)C2(C#N)C(c3ccccc3)NC3=C(CCC3)C12C#N` (stereo not drawn) stands 14.4%; under `CCOC(=O)N1CCN(C(=O)c2oc3ccc(S(=O)(=O)N4CC(C)CC(C)C4)cc3c2C)CC1` (stereo not drawn), 0.354%.
The result for `O=S(=O)(N/N=C/c1cn(Cc2ccccc2)c2ccccc12)c1ccccc1` reads 6.23%; that for `CCN1CCN(Cc2cc(=O)oc3ccc(C)cc23)CC1`, 11.9%; that for `O=[N+]([O-])c1ccc(C[n+]2c(-c3ccccc3)cc(-c3ccccc3)cc2-c2ccccc2)cc1.[O-][Cl+3]([O-])([O-])[O-]`, 7.61%.
Under `COc1ccc(NC(=O)COc2cccnc2[N+](=O)[O-])cc1OC` stands 15.8%.
With `Cc1ccccc1-c1nc(CN2CCC(C(=O)NCCC3=CCCCC3)CC2)c(C)o1`, the “hERG current change (%, negative = inhibition) at 1uM” value amounted to -32%.
The result for `O=C(c1ccco1)N1CCN(CCOc2ccccc2)CC1` reads 10.3%; that for `Cc1cccc(NS(=O)(=O)c2ccc3c(c2)NC(=O)CC(=O)N3)c1`, 18.4%.
Under `CCOCCCNC(=O)CN1CCN(Cc2ccccc2C)C1=O` stands 4.41%; under `COc1ccc(CN2CCCC(C(=O)c3ccc(SC)cc3)C2)cc1Cn1cccn1` (stereo not drawn), -68.5%.
Under `CC(C)(C)OC(=O)NCCCCCc1nnc(SCc2ccc(F)cc2)o1` stands 3.71%; under `COCc1[nH]nc2c1C(c1ccc(OC)c(OC)c1)C(C#N)=C(N)O2` (stereo not drawn), 10.6%; under `COCCN(CC1CCCN(C2Cc3ccccc3C2)C1)C(=O)CCC(N)=O` (stereo not drawn), -70.8%.
On to `CCOC(=O)Cc1nnc(-c2ccccc2)o1`, for which the “hERG current change (%, negative = inhibition) at 1uM” value was 5.78%.
Regarding `Cc1ccc(C)c(S(=O)(=O)NCC(=O)NCc2ccco2)c1`, the “hERG current change (%, negative = inhibition) at 1uM” value is given as 4.55%.
Under `COc1ccc(OCC(=O)N2CCN(C(=O)COc3ccc(Br)cc3)CC2)cc1` stands -56.9%; under `C/C(=N\Nc1nc2ccccc2[nH]1)c1cccs1`, -0.576%; under `Cn1cc(CNCc2ccc(-n3cccn3)cc2)c(-c2ccccc2F)n1`, -35.4%.
The result for `CCNC(=O)Nc1nc2ccccc2s1` reads 8.72%.
Under `COc1ccc(OCC(O)CN2CCc3ccccc3C2)cc1.Cl` (stereo not drawn) stands -2.53%.
As to `N#Cc1cccnc1N1CCN(C(=O)c2ccco2)CC1`, the “hERG current change (%, negative = inhibition) at 1uM” value was 12.7%.
Under `O=C(NCCN1CCN(Cc2ccc([N+](=O)[O-])cc2)CC1)C(=O)Nc1ccccc1` stands -53.8%.
The result for `c1ccc2c(c1)nnn2Cc1nnc2sc(-c3ccc4c(c3)OCCO4)nn12` reads 9.84%.
With `O=C(Nc1ccccc1)/C(=C\c1cccs1)NC(=O)c1ccccc1`, the “hERG current change (%, negative = inhibition) at 1uM” value stood at 14.9%.
Under `OCCC1CN(Cc2ccc(F)cc2)CCN1CCc1ccccc1` (stereo not drawn) stands -48%; under `COc1ccc(C(=O)C2CCCN(Cc3ccccn3)C2)c(OC)c1` (stereo not drawn), -3.83%; under `Cc1cccc(N(C(=O)c2nsc(Cl)c2Cl)C(C(=O)NC2CCCC2)c2ccc(O)cc2)c1C` (stereo not drawn), 10.1%.
Under `Cc1ccc(CN2CCN(CCCc3ccccc3)CC2CCO)cc1` (stereo not drawn) stands -68.7%; under `CCn1ccnc1CNC(=O)CC1C(=O)NCCN1Cc1ccc(F)cc1Cl` (stereo not drawn), 13.5%; under `Cc1cccnc1NC(=O)Nc1cccc2ccccc12`, 0.589%.
With `CCOc1ccc(N(C(=O)c2cnsn2)C(C(=O)NC2CCCCC2)c2ccncc2)cc1` (stereo not drawn), the “hERG current change (%, negative = inhibition) at 1uM” value is -52.1%.
Under `Cc1ccc(NC(=O)C(C)Sc2nnc(-c3cccnc3)n2-c2ccccc2)cc1` (stereo not drawn) stands -86.2%; under `Cc1ccc(C(=O)CN2C(=O)NC3(CCOc4ccccc43)C2=O)s1` (stereo not drawn), 2.46%.
The result for `CCOc1ccc2nc(SCC(=O)N(CC(C)C)c3c(N)n(Cc4ccccc4)c(=O)[nH]c3=O)[nH]c2c1` reads 9.81%.
